Measured values as given in PubChem BioAssay AID1159580 (chemical genetic matrix, 2015).
Screen size: about 5,500 compounds; about 2,000 (36%) were called active. Another 18% or so got no clear call; they are omitted. Cut-off read from the data, not from the text of the source: active = normalized growth mostly below about 0.91 (no sharp cut-off); inconclusive = no clear call, values can overlap the other calls; inactive = mostly above about 0.92. This is one part of the list.

Test: chemical genetic growth profiling, strain panel (AID 1159580);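 note: tested at 20 µM; growth read once vehicle control cultures reached saturation at 30 °C; 1 = growth at the plate median or of vehicle wells; lower values mean less growth of the strain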
Conditions: growth OD

Measured: normalized growth

O=C1NC(=O)C(=O)C(=O)N1
inactive: S. cerevisiae deletion strains, locus YJR075W, strain HOC1, hits give low values 1.04 | S. cerevisiae deletion strains, locus YKL009W, strain mrt4, hits give low values 0.992 | S. cerevisiae deletion strains, locus YKL068W, hits give low values 0.997 | S. cerevisiae deletion strains, locus YKL085W, strain MDH1 (second series), hits give low values 1 | S. cerevisiae deletion strains, locus YKL085W, strain MDH1, hits give low values 1 | S. cerevisiae deletion strains, locus YKL160W, strain elf1, hits give low values 0.989 | S. cerevisiae deletion strains, locus YKL190W, strain CNB1, hits give low values 1.01 | S. cerevisiae deletion strains, locus YKR001C, strain vps1, hits give low values 0.994 | S. cerevisiae deletion strains, locus YKR026C, strain gcn3, hits give low values 0.992 | S. cerevisiae deletion strains, locus YKR091W, strain srl3, hits give low values 0.989 | S. cerevisiae deletion strains, locus YLL001W, strain dnm1, hits give low values 0.994 | S. cerevisiae deletion strains, locus YLL026W, hits give low values 0.998 | S. cerevisiae deletion strains, locus YLL041C, strain sdh2, hits give low values 1 | S. cerevisiae deletion strains, locus YLR027C, strain aat2, hits give low values 1 | S. cerevisiae deletion strains, locus YLR039C, strain RIC1, hits give low values 1.04 | S. cerevisiae deletion strains, locus YLR058C, strain SHM2, hits give low values 1.02 | S. cerevisiae deletion strains, locus YLR102C, strain apc9, hits give low values 0.987 | S. cerevisiae deletion strains, locus YLR113W, strain HOG1, hits give low values 0.967 | S. cerevisiae deletion strains, locus YLR221C, strain rsa3, hits give low values 0.99 | S. cerevisiae deletion strains, locus YLR258W, strain gsy2, hits give low values 1.01 | S. cerevisiae deletion strains, locus YLR262C, strain YPT6 (second series), hits give low values 0.989 | S. cerevisiae deletion strains, locus YLR262C, strain YPT6, hits give low values 1.04 | S. cerevisiae deletion strains, locus YLR268W, strain sec22, hits give low values 0.968 | S. cerevisiae deletion strains, locus YLR320W, strain mms22, hits give low values 0.994 | S. cerevisiae deletion strains, locus YLR330W, strain CHS5, hits give low values 1.01 | S. cerevisiae deletion strains, locus YLR342W, strain FKS1 (second series), hits give low values 1.05 | S. cerevisiae deletion strains, locus YLR342W, strain FKS1, hits give low values 0.975 | S. cerevisiae deletion strains, locus YLR357W, strain rsc2, hits give low values 0.952 | S. cerevisiae deletion strains, locus YLR370C, strain arc18, hits give low values 0.982 | S. cerevisiae deletion strains, locus YLR371W, strain rom2, hits give low values 0.978 | S. cerevisiae deletion strains, locus YLR384C, strain iki3, hits give low values 0.99 | S. cerevisiae deletion strains, locus YLR418C, strain cdc73, hits give low values 0.991 | S. cerevisiae deletion strains, locus YML016C, strain PPZ1, hits give low values 1.01 | S. cerevisiae deletion strains, locus YML032C, strain rad52, hits give low values 0.976 | S. cerevisiae deletion strains, locus YML120C, strain ndi1, hits give low values 0.99 | S. cerevisiae deletion strains, locus YML124C, strain tub3, hits give low values 0.993 | S. cerevisiae deletion strains, locus YMR058W, strain fet3, hits give low values 0.999 | S. cerevisiae deletion strains, locus YMR078C, strain ctf18, hits give low values 0.98 | S. cerevisiae deletion strains, locus YMR125W, strain sto1, hits give low values 0.982 | S. cerevisiae deletion strains, locus YMR129W, hits give low values 0.982 | S. cerevisiae deletion strains, locus YMR205C, strain PFK2, hits give low values 1 | S. cerevisiae deletion strains, locus YMR223W, strain ubp8, hits give low values 1.01 | S. cerevisiae deletion strains, locus YMR231W, strain pep5, hits give low values 0.98 | S. cerevisiae deletion strains, locus YMR263W, strain SAP30, hits give low values 1.01 | S. cerevisiae deletion strains, locus YMR307W, strain GAS1, hits give low values 1.03 | S. cerevisiae deletion strains, locus YNL067W, strain RPL9B, hits give low values 1.01 | S. cerevisiae deletion strains, locus YNL071W, strain lat1, hits give low values 0.988 | S. cerevisiae deletion strains, locus YNL128W, strain TEP1, hits give low values 1.02 | S. cerevisiae deletion strains, locus YNL153C, strain GIM3, hits give low values 1.02 | S. cerevisiae deletion strains, locus YNL183C, strain NPR1, hits give low values 0.912 | S. cerevisiae deletion strains, locus YNL209W, strain ssb2, hits give low values 0.985 | S. cerevisiae deletion strains, locus YNL233W, strain BNI4, hits give low values 1.01 | S. cerevisiae deletion strains, locus YNL248C, strain rpa49, hits give low values 0.996 | S. cerevisiae deletion strains, locus YNL250W, strain rad50, hits give low values 0.995 | S. cerevisiae deletion strains, locus YNL271C, strain bni1, hits give low values 0.995 | S. cerevisiae deletion strains, locus YNL298W, strain CLA4, hits give low values 0.999 | S. cerevisiae deletion strains, locus YNL307C, strain MCK1, hits give low values 1.01 | S. cerevisiae deletion strains, locus YNL322C, strain KRE1 (second series), hits give low values 0.989 | S. cerevisiae deletion strains, locus YNL322C, strain KRE1, hits give low values 1.01 | S. cerevisiae deletion strains, locus YNR049C, strain mso1, hits give low values 0.988 | S. cerevisiae deletion strains, locus YNR052C, strain pop2, hits give low values 0.971 | S. cerevisiae deletion strains, locus YOL006C, strain TOP1, hits give low values 1.1 | S. cerevisiae deletion strains, locus YOL012C, strain htz1 0.951 | S. cerevisiae deletion strains, locus YOL147C, strain pex11, hits give low values 0.998 | S. cerevisiae deletion strains, locus YOR001W, strain rrp6, hits give low values 0.969 | S. cerevisiae deletion strains, locus YOR061W, strain CKA2, hits give low values 1.01 | S. cerevisiae deletion strains, locus YOR069W, strain VPS5, hits give low values 1.01 | S. cerevisiae deletion strains, locus YOR070C, strain gyp1, hits give low values 0.984 | S. cerevisiae deletion strains, locus YOR080W, strain dia2, hits give low values 0.99 | S. cerevisiae deletion strains, locus YOR083W, strain WHI5, hits give low values 0.996 | S. cerevisiae deletion strains, locus YOR106W, strain vam3, hits give low values 0.99 | S. cerevisiae deletion strains, locus YOR136W, strain idh2, hits give low values 0.996 | S. cerevisiae deletion strains, locus YOR144C, strain elg1, hits give low values 0.987 | S. cerevisiae deletion strains, locus YOR184W, strain ser1, hits give low values 0.997 | S. cerevisiae deletion strains, locus YOR231W, strain MKK1, hits give low values 0.964 | S. cerevisiae deletion strains, locus YOR265W, strain rbl2, hits give low values 1.01 | S. cerevisiae deletion strains, locus YOR270C, strain vph1, hits give low values 1.07 | S. cerevisiae deletion strains, locus YOR290C, strain snf2, hits give low values 0.983 | S. cerevisiae deletion strains, locus YOR316C, strain cot1, hits give low values 0.987 | S. cerevisiae deletion strains, locus YPL051W, strain arl3, hits give low values 1.01 | S. cerevisiae deletion strains, locus YPL055C, strain LGE1, hits give low values 1.04 | S. cerevisiae deletion strains, locus YPL078C, strain atp4, hits give low values 0.987 | S. cerevisiae deletion strains, locus YPL106C, strain sse1, hits give low values 0.99 | S. cerevisiae deletion strains, locus YPL240C, strain hsp82, hits give low values 0.995 | S. cerevisiae deletion strains, locus YPL241C, strain CIN2, hits give low values 1.01 | S. cerevisiae deletion strains, locus YPL256C, strain CLN2, hits give low values 0.955 | S. cerevisiae deletion strains, locus YPR119W, strain clb2, hits give low values 0.983 | S. cerevisiae deletion strains, locus YPR141C, strain kar3, hits give low values 0.994 | S. cerevisiae deletion strains, locus YPR163C, strain tif3, hits give low values 0.987 | S. cerevisiae deletion strains, locus YPR167C, strain met16, hits give low values 0.986 | S. cerevisiae deletion strains, strain wtn01, hits give low values 0.98 | S. cerevisiae strains, strain wild type, hits give low values 1.02
